{
  "source": "PubChem BioAssay (Tox21)",
  "note": "Results filed as inconclusive are left out. Entries that show only a call come without a potency. A number with no mark means an inactive call. Active and inactive are the calls of the source. The call rests on the fitted dose curve; in most records, active means well fitted activation curve with a large enough effect in the repeat runs; inconclusive means weak or mixed curves; inactive means flat fitted curve, though single readings scatter. Potency means the concentration at half of the fitted maximal effect.",
  "data": [
    {"assay": "A CellTox Green Cytotoxicity Assay to monitor cytotoxicity in HEK293 cells - 40 hour (AID 1224871); further: nearly all actives have a fitted effect of over 45% in size", "settings": "CellTox Green fluorescence; series mostly up to 76.8 µM", "excerpt": "National Center for Advancing Translational Sciences [NCATS]\nNIH Chemical Genomics Center [NCGC]\nU.S. Environmental Protection Agency [EPA]\nNational Institutes of Environmental Health Sciences [NIEHS]\nNational Toxicology Program [NTP]\nCell-based models are critical for drug discovery. Determining the natural cytotoxic effects resulting from test compounds is an essential research activity. A CellTox Green Cytotoxicity Assay to monitor cytotoxicity in real time of continues cell culture during 40 hours of the compound treatment was used to screen Tox21 10K library compounds in Hek293 cells. CellTox Green Cytotoxicity Assay is a nonlytic, homogeneous, biofluorescent method to measure cytotoxicity in cell culture after experimental manipulation. The assay system uses a proprietary asymmetric cyanine dye that is excluded from viable cells but preferentially stains the dead cell's DNA. […] Viable cells produce no appreciable increases in fluorescence. Therefore, the fluorescence signal produced by the binding interaction with dead cell DNA is proportional to cytotoxicity.\nThe mixture of Hek293 cell suspension and reagents were dispensed at 600cells/6 ul/well in 1536-well tissue culture treated black solid bottom plates using a Multidrop dispenser. After the assay plates were incubated at a 37 C/5% CO2 incubator for 5 hours, 23 nL of compounds dissolved in DMSO, positive and negative controls was transferred to the assay plate by a pintool work station. The plates were incubated at 37 C for 40 hours. The fluorescence intensity were measured at 0h, 8h, 16h, 24h, 32h and 40h time points using ViewLux plate reader during compound treatment.", "values": [
      {"compound": "ClC(c1ccccc1)(c1ccccc1)c1ccccc1", "Potency": "inactive"},
      {"compound": "Cn1ccnc1", "Potency": "inactive"},
      {"compound": "CCCCCCCCCCCCS(=O)(=O)Cl", "cytotoxicity increase": "-2.77% [at 15.8 µM]"},
      {"compound": "Brc1cc(Br)cc(Br)c1", "Potency": "inactive"},
      {"compound": "Cn1c(=O)[nH]c2ncn(C)c2c1=O", "Potency": "inactive"},
      {"compound": "Cc1c(Cl)c(=O)oc2cc(O)ccc12", "Potency": "inactive"},
      {"compound": "CC(O)(c1ccc(Cl)cc1)c1ccc(Cl)cc1", "Potency": "49 µM (active)"},
      {"compound": "CCC(=O)OC/C=C(\\C)CCC=C(C)C", "Potency": "inactive"},
      {"compound": "C=C1C(CCl)(CCl)C2(Cl)C(Cl)C(Cl)C1(Cl)C2(Cl)Cl", "note": "(stereo not given)", "Potency": "48.4 µM (active)"},
      {"compound": "Cc1ccc(S(=O)(=O)C(I)I)cc1", "Potency": "19.5 µM (active)"},
      {"compound": "CCCC(C)C=O", "note": "(stereo not given)", "Potency": "inactive"},
      {"compound": "NC(=O)c1ccccc1Cl", "Potency": "inactive"},
      {"compound": "CCOC(=O)[C@H](C)O", "Potency": "inactive"},
      {"compound": "CC(C)C(=O)C(C)C", "Potency": "inactive"},
      {"compound": "CCOC=C(C(=O)OCC)C(=O)OCC", "Potency": "inactive"},
      {"compound": "c1ccc(C[P+](c2ccccc2)(c2ccccc2)c2ccccc2)cc1", "Potency": "4.9 µM (active)"},
      {"compound": "Cc1cccc2c1ccc1ccccc12", "Potency": "inactive"},
      {"compound": "CCCCCCCCCC[N+](C)(CCCCCCCCCC)CCC[Si](OC)(OC)OC", "Potency": "43.6 µM (active)"},
      {"compound": "COc1cc(/C=C/C(=O)CC(=O)/C=C/c2ccc(O)c(OC)c2)ccc1O", "Potency": "24.7 µM (active)"},
      {"compound": "CCCCC/C=C\\C=C\\C(=O)OCC", "Potency": "20.3 µM (active)"},
      {"compound": "CC(=O)CC(N)=O", "Potency": "inactive"},
      {"compound": "COc1cc2ncnc(Nc3cccc(Cl)c3)c2cc1OC", "cytotoxicity increase": "-0.731% [at 15.8 µM]"},
      {"compound": "O=c1cc[nH]cc1", "Potency": "inactive"},
      {"compound": "Nc1cc([N+](=O)[O-])cc(Cl)c1O", "Potency": "inactive"},
      {"compound": "CC(C=O)c1ccccc1", "note": "(stereo not given)", "Potency": "inactive"},
      {"compound": "CC1(C)[C@H]2CC[C@]1(C)C(=O)C2", "Potency": "inactive"},
      {"compound": "S=C1NC=NC2N=CNC12", "note": "(stereo not given)", "Potency": "inactive"},
      {"compound": "Nc1ccc(Cl)c([N+](=O)[O-])c1", "Potency": "inactive"},
      {"compound": "N#Cc1ccc(C/C(=N/NC(=O)Nc2ccc(OC(F)(F)F)cc2)c2cccc(C(F)(F)F)c2)cc1", "Potency": "inactive"},
      {"compound": "CCCCCCCCSCc1cc(C)c(O)c(CSCCCCCCCC)c1", "Potency": "inactive"},
      {"compound": "C=C(C)C1CCC(C)CC1O", "note": "(stereo not given)", "Potency": "inactive"},
      {"compound": "c1ccc(-c2ccc(C(c3ccccc3)n3ccnc3)cc2)cc1", "note": "(stereo not given)", "Potency": "inactive"},
      {"compound": "CCOC(=O)OC(=O)OCC", "Potency": "inactive"},
      {"compound": "O=C(N[C@H](CO)[C@H](O)c1ccc([N+](=O)[O-])cc1)C(Cl)Cl", "Potency": "inactive"},
      {"compound": "CC(C)=NNC(N)=S", "Potency": "inactive"},
      {"compound": "C=CC(=O)OCCOC1C2CCC1C1CC=CC12", "note": "(stereo not given)", "cytotoxicity increase": "-0.257% [at 15.8 µM]"},
      {"compound": "C/C(=C\\c1ccc(C(=O)O)cc1)c1ccc2c(c1)C(C)(C)CCC2(C)C", "Potency": "inactive"},
      {"compound": "CCN(CC)c1ccc(C=O)c(O)c1", "Potency": "inactive"},
      {"compound": "Oc1ccc(C2(c3ccc(O)c(C4CCCCC4)c3)CCCCC2)cc1C1CCCCC1", "Potency": "inactive"},
      {"compound": "c1ccc2occc2c1", "Potency": "inactive"}
    ]}
  ]
}
